We go through five compounds from PubChem BioAssay (NCATS).

Structures are written as SMILES. Unmarked numbers belong to inactive results. Records with an inconclusive call do not appear. Activity calls are given as the source filed them. Unless noted, the call rests on the fitted dose curve; in most records, active means well fitted curve in the direction sought with a large enough effect; inconclusive means small, poorly fitted or top-dose-only effect, or another doubt; inactive means no such curve, though single readings can be large; an effect the other way counts as inactive or inconclusive. Bounds are passed on as bounds.

Assay [1] in a line: Cell Viability - N2a (AID 540).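 Further: plate controls were DMSO alone for no effect and tamoxifen control for full effect; nearly all actives have a fitted effect of over 45% in size.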 As to conditions: N2a mouse neuroblastoma cell viability; activity change, negative = cytotoxicity: at 92.2 µM (top of the series). The method, boiled down: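 Mouse neuroblastoma N2a cells (1500/well) were preincubated 5 hr at 37 °C, then exposed to compounds for 40 hr at 37 °C in complete medium. Viability was read as intracellular ATP by CellTiter-Glo luminescence; AC50 from Hill fits.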

Assay [2] can be described thus: Cell Viability - NIH 3T3 (AID 541).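 Further: plate controls were DMSO alone for no effect and tamoxifen positive control for full effect; nearly all actives have a fitted effect of over 25% in size.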 The note with it: NIH 3T3 cell viability, qHTS; activity change, negative = cytotoxicity: at 92.2 µM (top of the series). The method, boiled down:
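NIH 3T3 mouse embryo fibroblasts (1000 cells/well) were plated in complete medium and treated with compound for 40 hr at 37 °C. Viability was read as intracellular ATP by CellTiter-Glo luminescence; AC50 values came from Hill-equation fits of concentration-response data.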

A short description of assay [3]: Cell Viability - HUV-EC-C (AID 542). Further: on the % scale 0 is the no-effect control and ±100 the full control effect; nearly all actives have a fitted effect of over 35% in size. Put shortly:
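HUV-EC-C normal human vascular endothelial cells, 1000 cells/well, pre-incubated 5 hr at 37 °C, then exposed to compounds for 40 hr at 37 °C in complete medium. Viability measured as intracellular ATP by CellTiter-Glo luminescence; AC50 from Hill fits.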

Assay [4] is described as follows: Cell Viability - H-4-II-E (AID 543). Further: on the % scale 0 is the no-effect control and ±100 the full control effect; nearly all actives have a fitted effect of over 35% in size. The method, boiled down:
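Rat hepatoma H-4-II-E cells (1500/well) were plated, incubated 5 hr at 37 °C, then exposed to compounds for 40 hr at 37 °C. Cellular ATP was read by CellTiter-Glo luminescence; AC50 came from Hill-equation fits of concentration-response data.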

Assay [5] is described as follows: Cell Viability - SH-SY5Y (AID 544). Further: nearly all actives have a fitted effect of over 55% in size. Further: potency means the concentration at half of the fitted maximal effect.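 On viability change, negative = cytotoxic: 0% = DMSO alone and -100% = 100 µM tamoxifen.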 The note with it: SH-SY5Y neuroblastoma cell viability; viability change, negative = cytotoxic: at 92.2 µM (top of the series). Put shortly: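 Human neuroblastoma SH-SY5Y cells (1500/well) in complete medium were exposed to compounds for 40 hr at 37 °C; intracellular ATP was then quantified by CellTiter-Glo luminescence after 20 min at room temperature. AC50 came from Hill-equation concentration-response fits.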

The nature of assay [6]: Cell Viability - Renal Proximal Tubule (AID 545).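 Further: 0% = DMSO only and -100% = 100 µM tamoxifen; nearly all actives have a fitted effect of over 40% in size.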 As to conditions: renal proximal tubule cells viability, primary cells of rat origin; activity change, negative = cytotoxicity: at 91.7 µM (top of the series). The method, boiled down:
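In this qHTS format, normal rat kidney-derived proximal tubule cells in complete culture medium receive compound titrations, then sit 40 hours at 37 °C before luciferase-based ATP quantitation; potency is reported as AC50 from concentration-response curves.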

The nature of assay [7]: Cellular Toxicity (caspase-3) HepG2 (AID 654).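 Further: cells exposed to compound for 16 hours before reading; 0% = DMSO alone and 100% = caspase signal from 100 µM tamoxifen.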 Put shortly:
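HepG2 cells (1500/well) in complete medium were treated with compounds for 16 hr at 37 °C. Caspase-3/7 activity was then read as luminescence from peptide-aminoluciferin cleavage. AC50 came from Hill fits, normalized to DMSO and 100 uM tamoxifen.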

Assay [8] can be described thus: Cellular Toxicity (caspase-3) Jurkat (AID 655).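 Further: cells exposed to compound for 16 h at 37 °C before reading.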 The method, boiled down:
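qHTS in human Jurkat T-cell leukemia line: 16 hr compound treatment at 37 °C, caspase-3/7 activity measured by Caspase-Glo luminescence. AC50 derived from Hill equation.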

Assay [9] can be described thus: Cellular Toxicity (caspase-3) HUV-EC-C (AID 656).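 Further: 0% = DMSO basal and 100% = 100 µM tamoxifen.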 Put shortly:
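Concentration-dependent caspase 3/7 induction was assessed in HUV-EC-C cells exposed for 16 hours. Data scaled between DMSO and tamoxifen (100 uM) controls.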

Assay [10] in a line: Cellular Toxicity (caspase-3) SHSY5Y (AID 657). Put shortly:
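Readout: caspase-cleaved peptide-aminoluciferin substrate driving luciferase light in SH-SY5Y neuroblastoma cells after 16 h treatment. Response normalized to DMSO and 10 uM staurosporine controls.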

Assay [11] is described as follows: Cellular Toxicity (caspase-3) BJ (AID 658).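 Further: 0% = DMSO basal and 100% = 10 µM staurosporine.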 The method, boiled down: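 BJ human foreskin fibroblasts, 1000 cells/well, treated 16 hours at 37 °C in complete medium; caspase 3/7 activity by Caspase-Glo luminescence after 1 hr at room temperature. Normalized to DMSO and 10 uM staurosporine; AC50 from Hill fits.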
Assay [12] in a line: Cellular Toxicity (caspase-3) MRC-5 (AID 659).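 Further: 0% = DMSO basal and 100% = 10 µM staurosporine.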 Put shortly:
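MRC-5 human normal lung fibroblasts, 1500 cells/well, treated 16 h at 37 °C in complete medium. Caspase 3/7 measured by Caspase-Glo luminescence after 1 h at room temperature. Normalized to DMSO and 10 uM staurosporine; AC50 from Hill fit.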

Assay [13] can be described thus: Cellular Toxicity (caspase-3) Mesangial (AID 660). The method, boiled down: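 Human renal glomerular mesangial cells (1000/well) were treated with compounds for 16 h at 37 °C in complete medium, then caspase 3/7 activity was read by Caspase-Glo luminescence. Data were normalized to DMSO and 100 uM tamoxifen; AC50 from Hill fits.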
Assay [14] is described as follows: Cellular Toxicity (caspase-3) SK-N-SH (AID 661).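 Further: 0% = DMSO basal and 100% = 10 µM staurosporine.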 Put shortly: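 SK-N-SH human neuroblastoma cells (1500/well) were treated with compounds for 16 hr at 37 °C in complete medium; caspase 3/7 activity was read by Caspase-Glo luminescence. AC50 came from Hill fits of data normalized to DMSO and 10 uM staurosporine.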
Assay [15] can be described thus: Cellular Toxicity (caspase-3) H-4-II-E (AID 663).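 Further: cells exposed to compound for 16 hr before readout; 0% = DMSO basal and 100% = 100 µM tamoxifen.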 As to conditions: Potency: caspase-3 activation. Put shortly: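 Rat hepatoma H-4-II-E cells (1500/well) plated 5 hr, then exposed to compound titrations for 16 hr at 37 °C. Caspase-Glo 3/7 luminescence read after 20 min at RT; data normalized to DMSO and 100 uM tamoxifen, AC50 from Hill fits.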
The nature of assay [16]: Cellular Toxicity (caspase-3) Hek293 (AID 664).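 Further: cells exposed to compound for 16 h at 37 °C before readout.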 The method, boiled down:
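HEK293 cells were exposed to compounds in complete medium for 16 hr at 37 °C, then caspase-3/7 activity was read by Caspase-Glo 3/7 luminescence after 20 min at room temperature. Data normalized to DMSO and 100 uM tamoxifen; AC50 from Hill fits.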

Assay [17] can be described thus: Cellular Toxicity (caspase-3) N2a (AID 665).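 Further: compound exposure lasted 16 h at 37 °C before readout.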 Put shortly:
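Mouse N2a neuroblastoma cells (1500/well) were treated with compounds for 16 h at 37 °C, then caspase-3/7 activity was read by Caspase-Glo luminescence after 1 h at room temperature. Data were normalized to DMSO and 10 uM staurosporine; AC50 from Hill fits.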

Assay [18] deals with 3',5'-cyclic-AMP phosphodiesterase 4B (Homo sapiens) (UniProt Q07343). Briefly: qHTS Assay for Inhibitors of PDE-IV (AID 607; active means well fitted activation curve with a large enough effect in the main read-out, with a control signal flat, not every such curve was filed as active; further: % of control where 0% means no effect). The method, boiled down: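 ACTOne HEK293 cells carry a modified cAMP-gated CNG channel and express endogenous PDE4; plated 1000 cells/well, compounds up to 22.9 uM final. Membrane-potential dye fluorescence (ex 535/em 590) was read; parental cells received 10 uM forskolin + 100 uM RO 20-1724.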

Assay [19] concerns the target Glucocorticoid receptor (Homo sapiens) (UniProt P04150). Briefly: GR-GFP Redistribution (AID 450;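 active means compounds whose dose series gives a full or clear partial fitted curve of increased nuclear translocation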; further: potency means the concentration at half of the fitted maximal effect). As to conditions: U2OS GR-GFP nuclear translocation, laser cytometry, 2 h.
Assay [20] shares this target. Briefly: GR-EFC Redistribution (AID 451; calls by dose curve; further: potency means the concentration at half of the fitted maximal effect). As to conditions: CHO-K1 GR-EFC translocation, beta-gal luminescence, 2 h. The method, boiled down:
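CHO-K1 cells expressing nuclear EA and GR-ED fragments of b-gal; compounds titrated up to 46 uM final, 2 h at 37 C. GR nuclear translocation read as complemented b-gal luminescence after 1 h RT detection.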

Glucocorticoid receptor (Homo sapiens), sequence (P04150 whole entry, looked up): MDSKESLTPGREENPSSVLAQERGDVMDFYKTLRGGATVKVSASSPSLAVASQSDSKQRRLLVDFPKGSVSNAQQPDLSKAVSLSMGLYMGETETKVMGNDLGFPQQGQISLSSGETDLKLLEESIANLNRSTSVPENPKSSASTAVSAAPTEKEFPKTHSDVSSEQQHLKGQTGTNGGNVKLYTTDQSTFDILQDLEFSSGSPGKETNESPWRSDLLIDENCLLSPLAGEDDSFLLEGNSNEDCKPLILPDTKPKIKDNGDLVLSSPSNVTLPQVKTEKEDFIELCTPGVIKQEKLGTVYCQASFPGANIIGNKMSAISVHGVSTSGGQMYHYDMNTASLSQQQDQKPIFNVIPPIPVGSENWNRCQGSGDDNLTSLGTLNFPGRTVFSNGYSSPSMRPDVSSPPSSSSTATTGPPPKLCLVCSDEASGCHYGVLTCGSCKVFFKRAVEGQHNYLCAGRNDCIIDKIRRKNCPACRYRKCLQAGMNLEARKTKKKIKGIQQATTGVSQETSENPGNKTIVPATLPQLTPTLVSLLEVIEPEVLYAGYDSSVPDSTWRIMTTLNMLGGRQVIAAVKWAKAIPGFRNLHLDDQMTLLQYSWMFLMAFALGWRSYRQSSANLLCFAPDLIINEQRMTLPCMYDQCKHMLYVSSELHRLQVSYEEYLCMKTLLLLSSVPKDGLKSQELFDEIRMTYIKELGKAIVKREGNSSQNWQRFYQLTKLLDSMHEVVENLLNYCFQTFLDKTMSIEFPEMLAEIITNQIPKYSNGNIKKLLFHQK
3',5'-cyclic-AMP phosphodiesterase 4B (Homo sapiens), sequence (Q07343 whole entry, looked up): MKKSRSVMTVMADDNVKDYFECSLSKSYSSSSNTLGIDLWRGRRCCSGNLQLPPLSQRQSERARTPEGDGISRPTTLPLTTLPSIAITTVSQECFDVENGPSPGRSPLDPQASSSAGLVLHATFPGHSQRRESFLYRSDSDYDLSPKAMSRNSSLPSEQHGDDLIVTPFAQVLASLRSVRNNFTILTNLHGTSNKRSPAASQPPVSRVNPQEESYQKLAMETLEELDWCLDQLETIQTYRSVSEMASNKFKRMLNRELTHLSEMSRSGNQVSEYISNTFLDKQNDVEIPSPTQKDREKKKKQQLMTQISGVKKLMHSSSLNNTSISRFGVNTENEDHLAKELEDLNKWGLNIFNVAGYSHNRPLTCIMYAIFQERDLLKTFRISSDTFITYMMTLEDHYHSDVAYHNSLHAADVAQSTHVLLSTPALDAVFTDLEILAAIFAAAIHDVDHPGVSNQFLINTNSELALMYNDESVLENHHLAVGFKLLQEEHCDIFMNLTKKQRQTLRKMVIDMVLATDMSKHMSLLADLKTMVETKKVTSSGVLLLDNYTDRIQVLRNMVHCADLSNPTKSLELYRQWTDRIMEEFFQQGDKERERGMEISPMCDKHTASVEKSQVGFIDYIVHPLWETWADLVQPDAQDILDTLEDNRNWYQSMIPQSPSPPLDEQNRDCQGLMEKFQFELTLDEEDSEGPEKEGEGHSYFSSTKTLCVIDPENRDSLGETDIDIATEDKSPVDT

On to `CCCCC(CC)COC(=O)c1ccccc1C(=O)O` (configuration not stated), for which the Potency result in assay [1], in [3], in assay [4], in assay [5], in [6] and in [8] was “inactive” throughout. Moreover, the Potency entry in assay [10] and in [15] was “inactive” in each case. Moreover, the activity change, negative = cytotoxicity in assay [2] was 10.8%. Also, the compound was classed as inactive in assay [7], in assay [9], in assay [11], in [12], in assay [13] and in [14]. Also, the result in [16] and in assay [17] was inactive.
As for `O=C(O)/C=C(\CC(=O)O)C(=O)O`, the outcome in [18] was inactive.
`CC(C)(C)c1ccc(O)c(O)c1`: the results for the activity change, negative = cytotoxicity in [2] and in [6] were -146% (active) and -98.1% (active), respectively. The Potency in assay [5] is 12.6 µM (active). Also, the call in assay [7], in assay [9], in assay [11], in assay [12], in assay [13] and in assay [14] was inactive. For the same compound, the result in assay [16] and in assay [17] was inactive. Besides, the Potency result in assay [8], in assay [10] and in assay [15] was “inactive” each time.
Consider `CCOC(=O)NNc1nncc2ccccc12`, for which the Potency in assay [19] and in [20] was more than 20.6 µM each time. In addition, in assay [18], the call was inactive.
Turning to `Oc1ccccc1`, the Potency entry in assay [1], in [3], in assay [4], in assay [5], in assay [6] and in [8] was “inactive” throughout. In addition, the Potency result in assay [10] and in assay [15] was “inactive” in each case. Moreover, the activity change, negative = cytotoxicity in assay [2] is -17.5%. The outcome in assay [7], in assay [9], in [11], in assay [12], in assay [13] and in assay [14] was inactive. For the same compound, the call in [16] and in assay [17] was inactive.
